High-throughput results as filed in PubChem BioAssay.
CD11b adhes enh = enhancers of human CD11b/CD18 binding to fibrinogen; activation, % at 10 µM; AID 1499; P05107+P11215; K562 CD11b/CD18 adhesion to fibrinogen, ATPlite luminescence; actives 0.07% (n = 93,000);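 active = 10 µM primary screen giving 50% or more activity, confirmed by 40% or more on retest at that dose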
CYP2C19 inhib = inhibitors of human CYP2C19. P33261. CYP2C19 Supersomes, luciferin-H EGE luminescence, 30 min. inhibition, % at 5 µM. actives 21% (n = 96,000);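 active = CYP2C19 inhibition above a set limit at 5 µM in the primary screen, cut at about 50% in these data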
CD11b adhes inh = blocks human CD11b/CD18 adhesion to fibrinogen | P05107+P11215 | K562 CD11b/CD18 adhesion to fibrinogen, ATPlite luminescence; Mn2+ added to activate the integrin | inhibition, % at 10 µM | actives 0.54% (n = 93,000);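 active = primary inhibition of 50% or more at 10 µM, then 40% or more on retest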
CYP2C19 act = increases human CYP2C19 enzyme activity; recombinant CYP2C19, luciferin-H EGE luminescence; active compounds read high; 0 = fully inhibited enzyme, 1 = untreated enzyme; AID 1025; 96,000 tested, under 10 active; P33261; activation factor at 5 µM;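 active = activation factor of at least 2 at 5 µM in the primary screen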
CYP2C9 activ = activators of human CYP2C9; P11712; recombinant CYP2C9, luciferin-H conversion, luminescence; active compounds read high; factor 1 = untreated enzyme, 0 = blocked; activation factor at 5 µM; actives 1.4% (n = 96,000); AID 1024;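 active = activation factor of 2 or more for CYP2C9 at a 5 µM dose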
Target sequence (P11712 whole entry, looked up): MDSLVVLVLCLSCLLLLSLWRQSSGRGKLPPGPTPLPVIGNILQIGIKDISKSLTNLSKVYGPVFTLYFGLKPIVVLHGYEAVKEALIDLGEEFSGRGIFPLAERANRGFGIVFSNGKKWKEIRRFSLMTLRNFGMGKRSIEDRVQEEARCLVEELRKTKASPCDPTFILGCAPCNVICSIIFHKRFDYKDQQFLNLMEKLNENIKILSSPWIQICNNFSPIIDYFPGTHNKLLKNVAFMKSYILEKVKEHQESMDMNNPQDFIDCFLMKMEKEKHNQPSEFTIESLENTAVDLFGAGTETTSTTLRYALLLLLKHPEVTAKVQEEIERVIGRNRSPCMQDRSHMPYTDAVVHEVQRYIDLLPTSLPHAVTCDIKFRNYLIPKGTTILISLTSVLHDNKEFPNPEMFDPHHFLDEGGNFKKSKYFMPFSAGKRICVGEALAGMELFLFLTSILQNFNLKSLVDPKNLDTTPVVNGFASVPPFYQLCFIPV
CYP2C9 inh = human CYP2C9 inhibition. CYP2C9 Supersomes, luciferin-H conversion, luminescence. actives 20% (n = 96,000). inhibition, % at 5 µM;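 active = blocking of liver enzyme CYP2C9 beyond about 50% at 5 µM, limit read from the data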
Each line names hits and unclear results; the compound was inactive in the other large screens. This is a sample that favours compounds with a hit; in the whole collection about 28% have one here.

Cc1nnc(SCCn2c(N3CCCC(C)C3)nc3c2c(=O)n(C)c(=O)n3C)s1 (centres undefined)	none
COc1ccc(Cl)cc1NC(=O)NC(C)c1ccncc1 (centres undefined)	CYP2C19 inhib 97.1, CYP2C9 inh 91.9
O=C(NCc1ccc2c(c1)OCO2)c1ccc(=O)[nH]c1	none
Cn1cccc1C(C(=O)NC1CCCCC1)N(C(=O)Cc1cccs1)C1CC1 (centres undefined)	CYP2C19 inhib 91.9
O=C(COC(=O)c1ccc(Br)o1)NCc1cccs1	CYP2C19 inhib 67
Cc1cc(C)n(CC(O)Cn2ccc3ccccc32)n1 (centres undefined)	CYP2C19 inhib 72.0
COc1ccc(Cl)cc1S(=O)(=O)N1CCCC1	CYP2C9 activ 2
COc1ccc(-c2cc(C3CCN(c4ccc(C(C)=O)cc4[N+](=O)[O-])CC3)[nH]n2)cc1	CYP2C19 inhib 84, CYP2C9 inh 65 (no result: CD11b adhes enh, CD11b adhes inh)
O=C(Cc1ccccc1)NCc1ccc2c(c1)OCO2	CYP2C19 inhib 95, CYP2C9 inh 54
Cc1ccc(NC(=S)N2CCC(N(C)CC3CCCO3)CC2)c(C)c1 (centres undefined)	none
O=C(CCS(=O)(=O)c1cccc2nonc12)N1CCN(c2ccc(F)cc2)CC1	CYP2C9 activ 2
COC(=O)CN(C(=S)Nc1ccccc1)C1CC(=O)N(c2ccc(OC)cc2)C1=O (centres undefined)	none (no result: CD11b adhes enh, CD11b adhes inh)
COCCN(CC(=O)NCC1CCCO1)C(=O)CCC(=O)Nc1cc(C)on1 (centres undefined)	none
Cn1c(=O)c2c(nc(SCCN3CCCCC3)n2Cc2ccc(Cl)cc2)n(C)c1=O	none
CC(CN1CCN(C)CC1)OC(=O)c1ccccc1Cl (centres undefined)	none
Cc1ccc2c(c1)cc(CN(Cc1ccc3c(c1)OCO3)S(=O)(=O)c1ccccc1)c1nnnn12	CYP2C19 inhib 79.6, CYP2C9 inh 68.9
O=C(Nc1ccc(N2CCN(Cc3ccccc3)CC2)cc1)c1ncn[nH]1	none
CC(=O)c1cc2c(cc1NC(=O)CN1CCC(Cc3ccccc3)CC1)OCO2	CYP2C19 inhib 71.3, CYP2C9 inh 86.7
CC1CCCC(NC(=O)c2ccc3c(=O)n(CC4CCCO4)c(=O)[nH]c3c2)C1C (centres undefined)	none
CCC1CCCCN1C(=S)NCc1ccccc1 (centres undefined)	none (no result: CYP2C19 inhib, CYP2C19 act, CYP2C9 activ, CYP2C9 inh)
Cn1nnnc1SCC(=O)Nc1ccc(Cl)cc1Cl	none
O=C(CN(Cc1ccc2c(c1)OCO2)C(=O)c1cnsn1)NC1CCCC1	CYP2C19 inhib 88.2
Cc1ccc(NC(=O)CN2C(=O)S/C(=C/c3ccc(-c4cc(C(=O)O)ccc4C)o3)C2=O)cc1C	CD11b adhes enh 61.2
CC(CC(C)C(=O)N1CCOCCN(C(=O)C(C)CC(C)C(=O)O)CCOCC1)C(=O)O (centres undefined)	none
CC(=O)N(Cc1ccco1)C1(C(=O)NC2CCCC2)CCCCC1	none
CC(=O)Nc1cccc(C(=O)Nc2ccccc2C(=O)O)c1	none
COc1ccc(C(=O)NC2(C(F)(F)F)C(=O)Nc3c2c(=O)[nH]c(=O)n3CCc2ccc(OC)c(OC)c2)cc1 (centres undefined)	none (no result: CD11b adhes enh, CD11b adhes inh)
COc1ccc(CCn2nnnc2C(CC(C)C)N2CCN(c3ncccn3)CC2)cc1OC (centres undefined)	CYP2C9 inh 76
CCCCC(=O)N1CCCC(c2nc3c(nnn3Cc3cc(C)ccc3C)c(=O)[nH]2)C1 (centres undefined)	CYP2C19 inhib 67, CYP2C9 inh 87
CC(=O)N1CCCc2cc(S(=O)(=O)N3CCN(c4ccccn4)CC3)ccc21	none
Cc1sc(NC(=O)CSc2nnc(C)c(=O)[nH]2)c(C#N)c1C	CYP2C9 inh 97.4
COc1ccc(C(=O)N(CC(=O)NC(C)(C)C)c2ccc3c(c2)OCCO3)cc1OC	none
O=C1OC(Nc2ccc3c(c2)OCO3)c2ccccc21 (centres undefined)	CYP2C19 inhib 64
C=C(C)C1CC=C(C)/C(=N/NC(=O)c2ccc(NC(=O)c3cccc(C)c3)cc2)C1 (centres undefined)	CYP2C19 inhib 59, CYP2C9 inh 62 (no result: CD11b adhes enh, CD11b adhes inh)
O=C(COC(=O)Cn1cnc2ccccc21)NCCC1=CCCCC1	none
COc1ccc(-c2nnc(SCC(=O)c3ccc[nH]3)o2)cc1	none
O=C(COC(=O)C1(c2ccc(F)cc2)CCCC1)NC1CC1	CYP2C19 inhib 55
N#Cc1c(-n2cccc2)cccc1-n1cccc1	CYP2C19 inhib 62.2, CYP2C9 activ 3.7
CCN=C1SC(CC(=O)NC2CCCCC2)C(=O)N1CC (centres undefined)	none
Cc1cnc(NC(=O)COc2ccccc2)s1	CYP2C19 inhib 66
Cc1c(Cl)cccc1NC(=S)NNc1ncc(C(F)(F)F)cc1Cl	CYP2C19 inhib 90.7, CD11b adhes inh 89.5, CYP2C9 activ 2.2
Cc1noc(/C=C/N(C)C)c1S(=O)(=O)N1CCCC(C(=O)N2CCCCC2)C1 (centres undefined)	CYP2C9 inh 57.7
O=C1c2ccccc2C(Nc2ccc3c(c2)OCCO3)N1Cc1ccc2c(c1)OCO2 (centres undefined)	CYP2C19 inhib 78, CYP2C9 inh 80
O=C(Cn1ncc2c1-c1ccccc1OC2)Nc1ccc(Cl)cn1	none
Cn1c(=O)[nH]c(=O)c2c1nc(N1CCOCC1)n2CC(O)COc1ccc2ccccc2c1 (centres undefined)	none
O=C(Cn1ncc2c3ccccc3n(Cc3ccccc3)c2c1=O)N1CCN(c2ncccn2)CC1	CYP2C19 inhib 98.3, CYP2C9 inh 76.9
CCCCN(CC)CCCNC(=O)Cn1nc(Cc2ccncc2)c2ccccc2c1=O	none
c1ccc2c(c1)C(=Nn1cnnc1)c1ccccc1-2	none
CCN1C(=O)c2cccc3c(S(=O)(=O)NCCCN4CCOCC4)ccc1c23	CYP2C19 inhib 54 (no result: CD11b adhes enh, CD11b adhes inh)
CCOc1ccccc1NC(=O)Cn1c(=O)n(CCC(=O)NC2CCCC2)c(=O)c2ccccc21	CYP2C9 inh 73.5
COc1cc(/C=N\NC(=O)c2ccc(Cn3nc([N+](=O)[O-])c(Cl)c3C)o2)ccc1O	CYP2C19 inhib 65.0
CCOc1ccc(-n2c(SC(C)C)nc3c(c2=O)SCC3)cc1	none
CCn1c(SCc2nc3ccccc3[nH]2)nnc1-c1cnccn1	CYP2C19 inhib 90.8
COc1cc(C)ccc1OCCOc1ccccc1Cl	CYP2C19 inhib 70.0
CN1C(=C2C(=O)OC(C)(C)OC2=O)Sc2ccccc21	none (no result: CD11b adhes enh, CD11b adhes inh)
COc1ccc(N2CCN(C(=O)C(Cc3ccccc3)n3cccc3)CC2)cc1 (centres undefined)	CYP2C19 inhib 93, CYP2C9 inh 76
COc1ccc(NC(=O)c2c(NC(=O)CNCc3ccco3)sc3c2CCC3)cc1	CYP2C19 inhib 63, CYP2C9 inh 93
Cn1c(=O)c(=O)n(C)c2cc(S(=O)(=O)N3CCOCC3)ccc21	none
CCCCc1ccc(NC(=O)OC)cc1	CYP2C9 inh 64.7
O=C(Nc1nc(-c2cccs2)c(-c2cccs2)s1)C1CCCC1	none (no result: CYP2C19 inhib, CYP2C19 act, CYP2C9 activ, CYP2C9 inh)
Cc1ccc2cc(C(c3nnnn3CC3CCCO3)N3CCc4ccccc4C3)c(=O)[nH]c2c1 (centres undefined)	CYP2C9 inh 71
COC(=O)COc1ccc(S(=O)(=O)NCCC2=CCCCC2)cc1Cl	CYP2C19 inhib 97
COc1ccc(NC(=O)CN2C(=O)CC(C)(C)S(=O)(=O)c3ccccc32)cc1	none
O=C(COC(=O)c1cccs1)c1ccc2c(c1)OCCO2	CYP2C19 inhib 83.2, CYP2C9 inh 86.8
Cn1nnnc1SCC(=O)Nc1ccc(N2CCOCC2)cc1	none (no result: CD11b adhes enh, CD11b adhes inh)
Cc1ccc(CNc2nc(N)c([N+](=O)[O-])c(Nc3cccc(F)c3)n2)cc1	CYP2C19 inhib 50.0, CYP2C9 inh 65.2
O=C(CCSc1ccccc1)Nc1nc2c(s1)COc1ccccc1-2	none
CCOC(=O)c1sc(NC(=O)Nc2ccc(Cl)cc2)nc1C	none (no result: CD11b adhes enh, CD11b adhes inh)
O=C(CN1CCSCC1)N/N=C/c1ccc(F)c(F)c1	none
Nc1nnc(Cc2ccccc2)s1	none
